Giardia FBPA inh-1: Giardia lamblia aldolase inhibition; A8B2U2; purified Giardia FBPA; Potency, µM (top dose mostly 59.6 µM), for the others: at the highest dose activity, negative = inhibition, most hits filed as inhibitors; 290,000 compounds, 0.71% hits; AID 2451; note: % is set by controls: 0 for no effect and ±100 for the full control effect; nearly all actives have a fitted effect of over 55% in size
Target sequence (A8B2U2 whole entry, looked up): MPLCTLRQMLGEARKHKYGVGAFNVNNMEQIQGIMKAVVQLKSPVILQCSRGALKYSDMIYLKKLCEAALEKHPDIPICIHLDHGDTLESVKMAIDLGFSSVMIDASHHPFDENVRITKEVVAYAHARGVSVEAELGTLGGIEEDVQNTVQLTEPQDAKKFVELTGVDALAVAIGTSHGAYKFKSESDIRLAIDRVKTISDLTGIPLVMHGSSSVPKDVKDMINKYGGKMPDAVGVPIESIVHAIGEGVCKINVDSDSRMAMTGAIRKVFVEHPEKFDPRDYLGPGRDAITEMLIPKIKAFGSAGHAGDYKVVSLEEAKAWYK
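40 nM FBPA preincubated 10 min at RT with compound (up to 57.5 uM final), then substrate plus GAPDH/TPI/NAD/arsenate coupling and diaphorase/resazurin added. Fluorescence read after 20 min at RT, 525/598 nm.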
NS1 inh: inhibitors of influenza NS1 protein function; Potency, µM (series often up to 46.1 µM), for the others: top-dose activity, positive = more growth; 270,000 compounds, 0.4% hits; calls by dose curve; note: actives are rising curves; nearly all actives have a fitted effect of over 50% in size
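OD600 was taken as the measure of yeast growth restored by compound in an NS1-expressing S. cerevisiae strain. Cells had been washed out of glucose medium and diluted 1:100 into galactose -URA medium, pH 6.0.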
LmPK inh: blocks Leishmania mexicana pyruvate kinase activity; purified LmPK, Kinase-Glo ATP luminescence, 1 h; Potency, µM (top dose mostly 57.5 µM), without a hit: at the highest dose activity change, negative = inhibition, usual class: inhibitors; 290,000 compounds, 0.37% hits; note: % is set by controls: 0 for no effect and ±100 for the full control effect
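Kinase-Glo luminescence read after 1 h RT reaction of 0.1 nM LmPK with 0.5 mM PEP and 0.1 mM ADP. Activity scaled between uninhibited and enzyme-free controls.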
TbPYK inhibitor: T. brucei pyruvate kinase inhibition. Q57TT1. TbPYK enzyme, Kinase-Glo Plus ATP luminescence, 45 min. Potency, µM (doses to about 76.8 µM), without a hit: at the highest dose activity, negative = inhibition, usual class: inhibitors. 410,000 compounds, 0.12% hits; note: % is set by controls: 0 for no effect and ±100 for the full control effect; nearly all actives have a fitted effect of over 50% in size
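Readout: single end-point luminescence (Kinase-Glo Plus, 10 min). Reaction conditions were TbPYK/substrate plus 130 uM ADP, 45 min at RT, pH 7.2 TEA buffer. No-enzyme wells served as controls, and data were normalized before concentration-response fitting.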
Sm TGR inh: blocks Schistosoma mansoni thioredoxin glutathione reductase. Q962Y6. purified TGR, DTNB reduction, TNB absorbance 405 nm. Potency, µM (highest dose often 114 µM), for inactives: top-dose activity change, negative = inhibition, hits mostly inhibitors. 360,000 compounds, 3% hits; note: % is set by controls: 0 for no effect and ±100 for the full control effect; nearly all actives have a fitted effect of over 60% in size
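First, TGR (20 nM dispensed) and NADPH were mixed with compound. Second, a 15 min room-temperature incubation followed. Third, further NADPH and then DTNB were added to start the reaction. Finally, TNB absorbance was monitored kinetically.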
RE007 growth inh: less growth of the S. pombe RE007 Vpr strain; Potency, µM (top dose mostly 92.2 µM), inactives show at the highest dose activity change, negative = less growth, hits mostly inhibitors; 360,000 compounds, 0.21% hits; S. pombe RE007 Vpr strain, BacTiter-Glo ATP luminescence, 24 h; active = well fitted falling curve with a large enough effect; inconclusive = small, poorly fitted or top-dose-only effect; inactive = no such curve, though single readings can be large or run the other way; note: % is set by controls: 0 for no effect and ±100 for the full control effect; nearly all actives have a fitted effect of over 50% in size
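Fission yeast RE007 carrying one integrated HIV-1 vpr copy, seeded at OD 0.01 in PMG+AL medium with 23 nL pinned compound. Grown 24 h at 30 degrees; viability read by BacTiter-Glo luminescence after 5 min.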
Giardia growth: blocks growth of Giardia lamblia trophozoites; Giardia lamblia trophozoite growth inhibition; AID 2785; shares compounds with Giardia FBPA inh-1; 1,500 compounds, 5% hits; Potency, µM (titrated, usually from 57.5 µM), inactives show top-dose activity change, negative = inhibition, usual class: inhibitors;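 note: trophozoites exposed to compound for 48 h at 37 °C; % is set by controls: 0 for no effect and ±100 for the full control effect; nearly all actives have a fitted effect of over 70% in size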
Mammalian tox: counter-screen for Giardia aldolase inhibitors: mammalian cell toxicity; shares compounds with Giardia FBPA inh-1; mammalian cell viability counter-screen, qHTS; Potency, µM (doses to about 57.5 µM), inactives show at the top dose viability change, negative = toxicity, actives largely listed as inhibitors; 1,500 compounds, 4% hits;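 note: Chinese hamster ovary cells used as mammalian cytotoxicity surrogate; viability measured as cellular ATP by luminescence; compound exposure lasted 48 h before reading; % is set by controls: 0 for no effect and ±100 for the full control effect; nearly all actives have a fitted effect of over 60% in size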
Giardia FBPA inh-2: confirmation of Giardia fructose-bisphosphate aldolase inhibitors | shares compounds with Giardia FBPA inh-1 | purified Giardia aldolase enzyme activity, qHTS | Potency, µM (series often up to 57.5 µM), without a hit: at the top dose activity change, negative = inhibition, hits mostly inhibitors | 1,500 compounds, 5% hits; note: % is set by controls: 0 for no effect and ±100 for the full control effect; nearly all actives have a fitted effect of over 45% in size
Rabbit FBPA inh: rabbit FBP aldolase inhibition by Giardia aldolase hits. shares compounds with Giardia FBPA inh-1. Rabbit muscle FBPA enzyme inhibition, selectivity counter-screen. Potency, µM (titrated, usually from 57.5 µM), for inactives: top-dose activity, negative = inhibition, hits mostly inhibitors. 1,500 compounds, 4% hits. AID 2794; note: % is set by controls: 0 for no effect and ±100 for the full control effect; nearly all actives have a fitted effect of over 60% in size
Target sequence (P00883 whole entry, looked up): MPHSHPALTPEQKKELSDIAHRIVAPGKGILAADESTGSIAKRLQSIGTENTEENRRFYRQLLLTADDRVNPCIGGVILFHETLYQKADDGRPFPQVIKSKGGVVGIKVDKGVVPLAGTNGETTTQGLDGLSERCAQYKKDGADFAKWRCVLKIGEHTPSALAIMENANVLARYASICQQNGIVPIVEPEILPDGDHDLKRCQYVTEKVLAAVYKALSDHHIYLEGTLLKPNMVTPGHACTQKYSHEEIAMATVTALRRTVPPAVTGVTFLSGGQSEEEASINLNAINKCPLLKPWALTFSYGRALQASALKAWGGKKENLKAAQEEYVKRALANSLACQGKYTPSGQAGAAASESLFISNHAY
GAPDH counter: GAPDH inhibition flagged for Giardia aldolase hits; shares compounds with Giardia FBPA inh-1; GAPDH coupling enzyme counterscreen, biochemical, qHTS; Potency, µM (titrated, usually from 57.5 µM), without a hit: top-dose activity change, negative = inhibition, most hits filed as inhibitors; AID 2795; 1,500 compounds, 6% hits; note: % is set by controls: 0 for no effect and ±100 for the full control effect; nearly all actives have a fitted effect of over 55% in size
* hit, by the source's call; [ ] = another dose, or the depositor's remark. The list is not random: actives were taken first. Their share in the collection is about 3.5%. Unless noted, calls come from the whole dose curve; as a rule, active = well fitted curve in the direction sought with a large enough effect; inconclusive = small, poorly fitted or top-dose-only effect, or another doubt; inactive = no such curve, though single readings can be large; an effect the other way counts as inactive or inconclusive. Potency is the fitted concentration of half-maximal effect.

How did CCCCN(CCCC)S(=O)(=O)c1ccc(C(=O)Nc2nnc(COC)o2)cc1 do in these assays?
Giardia FBPA inh-1: 15%; NS1 inh: -42%; LmPK inh: 1%; TbPYK inhibitor: -5%; Sm TGR inh: 12%; RE007 growth inh: -9%

How did NS(=O)(=O)c1ccc(NC(=S)NC(=O)c2cccs2)cc1 do in these assays?
Giardia FBPA inh-1: 18µM*; NS1 inh: 0%; LmPK inh: 1%; TbPYK inhibitor: -3%; Sm TGR inh: 17%; RE007 growth inh: 8%; Giardia growth: inconclusive; Mammalian tox: 7%; Giardia FBPA inh-2: 7%; Rabbit FBPA inh: 5%; GAPDH counter: 4%

What do the screens show for `Cc1nn2c(=S)[nH]nc2[nH]c1=O`?
Giardia FBPA inh-1: 11µM*; LmPK inh: 13%; TbPYK inhibitor: inconclusive; Sm TGR inh: -3%; RE007 growth inh: -1%; Giardia growth: 0%[10.4 µM]; Mammalian tox: -7%; Giardia FBPA inh-2: -7%; Rabbit FBPA inh: -6%; GAPDH counter: 9%

How did CC(=O)O[C@H]1C2=CO[C@H](C)[C@H]3[C@H]4C5=C([C@H](O)[C@H]6O[C@@H]6C5=O)[C@H](O[C@H]4C)[C@@]23C(=O)[C@H]2O[C@@H]21 do in these assays?
Giardia FBPA inh-1: -1%[12.9 µM]

What do the screens show for `CCN(CC)S(=O)(=O)c1ccc(C(=O)Nc2nnc(CSC)o2)cc1`?
Giardia FBPA inh-1: 16µM*; LmPK inh: 2%; TbPYK inhibitor: 6%; Sm TGR inh: 3%; RE007 growth inh: -3%; Giardia growth: 18µM*; Mammalian tox: -5%; Giardia FBPA inh-2: 6%; Rabbit FBPA inh: 10%; GAPDH counter: 7%

How did Cc1ccc(C(C)C)c(OCC(=O)NN=C(CCl)CCl)c1 do in these assays?
Giardia FBPA inh-1: 16µM*; NS1 inh: 1%; LmPK inh: 3%; Sm TGR inh: inconclusive; Giardia growth: inconclusive; Mammalian tox: 2%; Giardia FBPA inh-2: -7%; Rabbit FBPA inh: -3%; GAPDH counter: -2%

What do the screens show for `Cc1ccc(C)c(CNC(=O)CN2C(=O)CSc3ccc(S(=O)(=O)N(C)C)cc32)c1`?
TbPYK inhibitor: -3%; Sm TGR inh: 7%

What do the screens show for `CCOc1ccc2c(c1)nc(SCC(=O)c1cccs1)n2C`?
Giardia FBPA inh-1: -14%; NS1 inh: -7%; LmPK inh: -4%; TbPYK inhibitor: -19%; Sm TGR inh: inconclusive; RE007 growth inh: -26%

What do the screens show for `O=C(NCc1ccco1)c1ccc2nccnc2c1`?
Giardia FBPA inh-1: 3%; NS1 inh: -2%; LmPK inh: 12%; TbPYK inhibitor: -3%; Sm TGR inh: 5%; RE007 growth inh: -2%

How did CON/C=N/C(=S)Nc1ncc(C(F)(F)F)cc1Cl do in these assays?
Giardia FBPA inh-1: 6.3µM*; LmPK inh: 2%; TbPYK inhibitor: -24%; Sm TGR inh: 3%; RE007 growth inh: inconclusive; Giardia growth: inconclusive; Mammalian tox: -2%; Giardia FBPA inh-2: 4%; Rabbit FBPA inh: 14%; GAPDH counter: 3%

Results for COC(=O)c1ccccc1N(C)S(=O)(=O)c1cc2c3c(c1)CC(=O)N3CCC2 ?
TbPYK inhibitor: -5%; Sm TGR inh: 10%

What do the screens show for `O=C(O)c1ccc[nH]c1=S`?
Giardia FBPA inh-1: 4.5µM*; NS1 inh: -5%; LmPK inh: -6%; TbPYK inhibitor: -3%; Sm TGR inh: 40%; RE007 growth inh: -4%; Giardia growth: 27%[38.3 µM]; Mammalian tox: -7%; Giardia FBPA inh-2: 2%; Rabbit FBPA inh: 0%; GAPDH counter: 9%

What do the screens show for `O=C(NC(=S)Nc1ncccn1)c1ccc(F)cc1`?
Giardia FBPA inh-1: 6.3µM*; NS1 inh: 4%; LmPK inh: -5%; TbPYK inhibitor: 0%; Sm TGR inh: 41%; RE007 growth inh: 10%; Giardia growth: inconclusive; Mammalian tox: -8%; Giardia FBPA inh-2: 2%; Rabbit FBPA inh: 6%; GAPDH counter: 11%

Results for O=C(/C=C/c1ccco1)Nc1nc(-c2ccccn2)cs1 ?
Giardia FBPA inh-1: 18µM*; LmPK inh: 11%; TbPYK inhibitor: -26%; Sm TGR inh: 13µM*; RE007 growth inh: 3%; Giardia growth: inconclusive; Mammalian tox: inconclusive; Giardia FBPA inh-2: -13%; Rabbit FBPA inh: -10%; GAPDH counter: -7%

Results for COc1ccc(CNC(=O)c2nc(SCc3ccccc3F)ncc2Cl)cc1 ?
TbPYK inhibitor: -11%; Sm TGR inh: 6%

Results for O=C(Nc1ccc(F)cc1F)C1CCN(S(=O)(=O)c2ccc3[nH]c(=O)ccc3c2)CC1 ?
TbPYK inhibitor: -7%; Sm TGR inh: 5%

What do the screens show for `CCCn1nnc(NC(=S)NC(=O)/C=C/c2ccco2)n1`?
Giardia FBPA inh-1: 16µM*; NS1 inh: 16%; LmPK inh: 17%; TbPYK inhibitor: -25%; Sm TGR inh: 7.1µM*; RE007 growth inh: -2%; Giardia growth: 7%; Mammalian tox: 6%; Giardia FBPA inh-2: -3%; Rabbit FBPA inh: 2%; GAPDH counter: 12%

Compound activity from PubChem BioAssay.
